Source: PubChem BioAssay AID651845 (Broad Institute, 2012)
Entries with a potency or affinity are not part of this list. Results filed as inconclusive are left out. The source made the active and inactive calls.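 The calls were made as follows: active = every replicate test called active, with signal dropping and a potency found within twice the top tested dose; inconclusive = replicate test calls disagree with each other; inactive = all replicate tests inactive, including signal rising.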

Assay: Trypanosoma cruzi replication inhibitors in host cells – cell-based, plate reader, dry powder samples, dose response (AID 651845)

SMILES	outcome
CNC[C@@H]1Oc2c(NC(=O)c3ccncc3)cccc2C(=O)N(C(C)C)C[C@H]1C	inactive
CC(C)N1C[C@H](C)[C@@H](CN(C)C(=O)OC(C)(C)C)Oc2c(C(=O)O)cccc2C1=O	inactive
